Source: PubChem BioAssay (several laboratories)
rCAG binder – binders of r(CAG) RNA repeats, primary screen, biochemical, fluorescence; r(CAG) RNA repeat, TO-PRO-1 dye displacement fluorescence; inhibition, % at 3 µM; hit rate 1.3% among 370,000; AID 651821, 2012;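 active = inhibition above the plate cutoff, the mean of all test compounds on that plate plus 3 SD, cut at about 35% in these data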;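 also: higher means more dye released from RNA so lower well fluorescence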
NadD block – inhibitors of S. aureus NadD, primary screen, biochemical, colorimetric, uHTS; inhibition, % at 20 µM; purified NadD enzyme, colorimetric absorbance read-out; AID 602399, 2012; hit rate 0.78% among 360,000; Nicotinate-nucleotide adenylyltransferase NadD (Staphylococcus aureus N315); in the data active = inhibition above about 26%
DAGLB inh – DAGLB lipase inhibitors, primary screen, biochemical, fluorescence, HTS. Diacylglycerol lipase-beta (Homo sapiens), Q8NCG7. HEK293T DAGLB membrane lysate, EnzChek fluorogenic substrate. inhibition, % at 5.17 µM. hit rate 0.059% among 340,000. AID 504411, 2011; in the data active = inhibition above about 34%
Pemphigus Ab inh – inhibitors of pemphigus antibody binding to DSG3, primary screen, biochemical, bead-based, flow cytometry, scFv-GFP; Desmoglein-3 (Homo sapiens), P32926; DSG3-coupled beads, scFv-anti-DSG3-GFP binding; stronger effect = lower value; binding (percent of control), % at 10 µM; hit rate 0.48% among 310,000; AID 588358, 2011;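 active = binding more than 3 SD below its plate's average and above zero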
Target sequence (P32926 whole entry, looked up): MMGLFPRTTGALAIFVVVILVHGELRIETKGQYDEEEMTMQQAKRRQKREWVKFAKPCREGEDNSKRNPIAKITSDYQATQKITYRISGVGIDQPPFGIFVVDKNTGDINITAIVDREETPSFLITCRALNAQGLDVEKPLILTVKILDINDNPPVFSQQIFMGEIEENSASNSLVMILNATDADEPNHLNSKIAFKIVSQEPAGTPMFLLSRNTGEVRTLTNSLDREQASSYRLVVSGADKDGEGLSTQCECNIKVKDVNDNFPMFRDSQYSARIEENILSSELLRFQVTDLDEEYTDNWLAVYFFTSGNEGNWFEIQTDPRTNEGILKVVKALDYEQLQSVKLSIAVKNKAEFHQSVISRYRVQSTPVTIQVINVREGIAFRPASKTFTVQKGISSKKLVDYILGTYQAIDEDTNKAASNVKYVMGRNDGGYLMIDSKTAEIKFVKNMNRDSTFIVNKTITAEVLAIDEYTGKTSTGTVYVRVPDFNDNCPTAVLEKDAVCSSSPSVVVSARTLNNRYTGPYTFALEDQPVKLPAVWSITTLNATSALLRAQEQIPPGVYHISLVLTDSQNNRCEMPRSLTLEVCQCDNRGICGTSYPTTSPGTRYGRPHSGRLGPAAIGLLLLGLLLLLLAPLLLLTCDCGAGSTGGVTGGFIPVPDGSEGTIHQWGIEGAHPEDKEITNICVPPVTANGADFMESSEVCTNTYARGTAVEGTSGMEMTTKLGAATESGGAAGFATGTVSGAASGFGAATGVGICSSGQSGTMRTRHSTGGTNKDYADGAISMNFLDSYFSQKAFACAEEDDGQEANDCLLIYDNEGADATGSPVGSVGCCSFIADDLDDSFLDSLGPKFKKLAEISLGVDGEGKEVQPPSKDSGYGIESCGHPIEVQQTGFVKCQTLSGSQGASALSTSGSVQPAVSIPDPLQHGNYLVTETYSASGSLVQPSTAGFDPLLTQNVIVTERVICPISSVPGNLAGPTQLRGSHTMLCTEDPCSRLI
MsrA inh – bovine MsrA enzyme inhibitors, primary screen, biochemical, absorbance, HTS | Methionine sulfoxide reductase A (Bos taurus) | purified bovine MsrA, absorbance read-out | inhibition, % at 15.5 µM | hit rate 0.75% among 360,000 | AID 651718, 2012; in the data active = inhibition above about 4.5%
MsrA act – bovine MsrA enzyme activators, primary screen, biochemical, absorbance, HTS. activation, % at 10.6 µM. hit rate 0.3% among 360,000. purified bovine MsrA, absorbance read-out; in the data active = activation above about 7.5%
rCAG bind conf – small molecules binding CAG repeat RNA – biochemical, fluorescence, confirmation | shares compounds with rCAG binder | r(CAG) RNA repeat, TO-PRO-1 dye displacement fluorescence | inhibition, % at 3 µM | hit rate 70% among 4,300;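 active = inhibition above a per-plate cutoff, the mean inhibition of sample wells plus 3 SD, cut at about 35% in these data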;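 also: loss of TO-PRO-1 fluorescence as compound displaces dye from 1x1 AA loop RNA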
DNA CAG counter – displacement of TO-PRO-1 from CAG DNA duplex, counter-screen for rCAG RNA repeat binder project, biochemical, fluorescence, TO-PRO-1 dye, d(CAG) DNA oligo. inhibition, % at 3 µM. d(CAG) DNA oligo TO-PRO-1 dye displacement. AID 652068, 2013. hit rate 94% among 4,300. shares compounds with rCAG binder;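 active = inhibition above its plate's cutoff, the mean test-well inhibition plus 3 SD, cut at about 4.8% in these data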;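 also: hits displace the dye from DNA and so lower well fluorescence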
dCAG dye DR – inhibitors of DNA CAG/GTC TO-PRO-1 complex, dose response, counter-screen for rCAG RNA repeat binder project, biochemical, fluorescence, TO-PRO-1 dye; shares compounds with rCAG binder; DNA CAG/GTC duplex TO-PRO-1 dye displacement fluorescence; IC50, µM; hit rate 20% among 250; AID 686960, 2013; in the data active = IC50 below about 10 µM
A number is an active result. In the library only some 3.2% were active in any assay of this set; here they are far more common.

Screening COC(=O)[C@]12C[C@H](CC(=O)NCc3cccc(C(F)(F)F)c3)C(=O)N(Cc3ccc(Cl)cc3Cl)C1=C[C@H](C1CCCC1)O[C@@H]2C returned rCAG binder inactive.
`CC1CN(S(=O)(=O)c2ccc(NC(=O)c3cc(-c4ccccc4O)n[nH]3)cc2)CC(C)O1` (stereo unspecified) gave rCAG binder 37, NadD block inactive, DAGLB inh inactive, Pemphigus Ab inh inactive, MsrA inh inactive, MsrA act inactive, rCAG bind conf inactive and DNA CAG counter 14.
`Cc1ccc(S(=O)(=O)Oc2ccccc2/C=N/Nc2ccc(C(=O)O)cc2)cc1` gave rCAG binder 50.1, NadD block inactive, DAGLB inh inactive, Pemphigus Ab inh inactive, MsrA inh inactive, MsrA act inactive, rCAG bind conf inactive and DNA CAG counter 6.1.
COc1cc(CCc2ccccc2)c(C(=O)O)c(O)c1CC=C(C)C was read as rCAG binder 79, NadD block inactive, DAGLB inh inactive, Pemphigus Ab inh inactive, MsrA inh inactive, MsrA act inactive, rCAG bind conf 77 and DNA CAG counter 41.
CC(=O)NC(c1ccccc1)c1nc(-c2csc3ccccc23)cs1 (stereo unspecified) was read as rCAG binder inactive, NadD block inactive, MsrA inh inactive and MsrA act inactive.
CN1C(=O)/C(=C\c2ccccc2OCc2ccccc2)SC1=S was read as rCAG binder inactive, NadD block inactive, DAGLB inh inactive, Pemphigus Ab inh inactive, MsrA inh inactive and MsrA act inactive.
Oc1cccc(CN2CCOCC2)c1O was read as rCAG binder 40.9, NadD block inactive, DAGLB inh inactive, Pemphigus Ab inh inactive, MsrA inh inactive, MsrA act inactive, rCAG bind conf inactive and DNA CAG counter inactive.
`CC1=CCC(C(=O)O)C(C(=O)Nc2ccc(-c3nc4ccc(C)cc4s3)cc2)C1` (stereo unspecified) gave rCAG binder 67, NadD block inactive, DAGLB inh inactive, Pemphigus Ab inh inactive, MsrA inh inactive, MsrA act inactive, rCAG bind conf 73 and DNA CAG counter 36.
Screening O=S(=O)(Nc1nc2ccccc2nc1NCCN1CCOCC1)c1cccc(Cl)c1 returned rCAG binder 49.1, NadD block inactive, DAGLB inh inactive, Pemphigus Ab inh inactive, MsrA inh inactive, MsrA act inactive, rCAG bind conf 52.5, DNA CAG counter 10.4 and dCAG dye DR inactive.
Screening CC1(C(=O)NS(=O)(=O)Cc2ccccc2C(F)(F)F)CCN1C(=O)C/C=C/c1ccccc1 (stereo unspecified) returned rCAG binder 46.0, NadD block inactive, MsrA inh inactive, MsrA act inactive, rCAG bind conf 51.4, DNA CAG counter 10.5 and dCAG dye DR inactive.
`NS(=O)(=O)c1ccc2c(c1)C(=NO)c1cc(S(N)(=O)=O)ccc1-2` gave rCAG binder inactive, NadD block inactive, DAGLB inh inactive, Pemphigus Ab inh inactive, MsrA inh inactive and MsrA act inactive.
Cc1ccc(S(=O)(=O)/N=C2/NC(=O)/C(=C/c3cc([N+](=O)[O-])ccc3O)S2)cc1 was read as rCAG binder 88, NadD block inactive, DAGLB inh inactive, Pemphigus Ab inh inactive, MsrA inh inactive, MsrA act inactive, rCAG bind conf 67 and DNA CAG counter 25.
`NS(=O)(=O)c1cccc(NS(=O)(=O)c2ccc(/C=C/C(=O)OCC(=O)c3ccccc3)cc2)c1` gave rCAG binder 60.0, NadD block inactive, DAGLB inh inactive, Pemphigus Ab inh inactive, MsrA inh inactive, MsrA act inactive, rCAG bind conf 54.2 and DNA CAG counter 21.5.
CC1(C(=O)NS(=O)(=O)c2ccc(Cl)s2)CCN1C(=O)C1(c2ccc(Cl)cc2)CCC1 (stereo unspecified) was read as rCAG binder 62, NadD block inactive, MsrA inh inactive, MsrA act inactive, rCAG bind conf 59 and DNA CAG counter 21.
Screening CC(C)(C)C(=O)O[C@@H]1CCC[C@@]2(C(=O)N(Cc3ccccc3)c3ccccc32)[C@H]1NC(=O)CCc1ccccc1 returned rCAG binder inactive.
COc1ccc(/C=C2/N=C(c3cccs3)OC2=O)cc1OC(C)C was read as rCAG binder inactive, NadD block inactive, DAGLB inh inactive, Pemphigus Ab inh inactive, MsrA inh inactive and MsrA act inactive.
COc1ccc(-c2cc(=O)oc3cc(O)ccc23)cc1 was read as rCAG binder inactive, NadD block inactive, DAGLB inh inactive, Pemphigus Ab inh inactive, MsrA inh inactive and MsrA act inactive.
COC(=O)Cc1nnn2c1[C@H](C)[C@H](c1cccc(OC)c1OC)OCC2 was read as rCAG binder inactive and MsrA inh inactive.
Screening Cc1[nH]nc2c1C(c1ccc(O)cc1)C1=C(CC(C)(C)CC1=O)N2 (stereo unspecified) returned rCAG binder inactive, NadD block inactive, DAGLB inh inactive, Pemphigus Ab inh inactive, MsrA inh inactive and MsrA act inactive.
COc1ccc(/C(C)=N/Nc2cccc(C(=O)O)c2)cc1OC was read as rCAG binder inactive, NadD block inactive, DAGLB inh inactive, Pemphigus Ab inh inactive, MsrA inh inactive and MsrA act inactive.
CCNC(=O)C1(C)CCCN(Cc2cc(-c3ccccc3)n(C)n2)C1 (stereo unspecified) was read as rCAG binder inactive, NadD block inactive, MsrA inh inactive and MsrA act inactive.
For [N-]=[N+]=NC(c1ccccc1)c1nc2ccccc2[nH]c1=O (stereo unspecified) the results were rCAG binder 44.1, NadD block inactive, DAGLB inh inactive, Pemphigus Ab inh inactive, MsrA inh inactive, MsrA act inactive, rCAG bind conf inactive and DNA CAG counter inactive.
